# About 340 (0.62%) of roughly 55,000 compounds were called active. Where a call stands in place of a potency, no number is given. Another 3% or so got no clear call; they are omitted. This is one part of a sample in which actives are shown more often than they occur. Calls follow the shape of the dose curve; as a rule, active = well fitted cell-killing curve with a large enough effect; inconclusive = small, poorly fitted or top-dose-only effect; inactive = no such curve, though single readings can be large or run the other way.
# Assay: qHTS Screen for Compounds that Selectively Target Cancer Cells with p53 Mutations: Cytotoxicity of p53 Null Cells at the Permissive Temperature; also: nearly all actives have a fitted effect of over 55% in size
# Conditions: H1299-neo p53 null cells, ATP luminescence, 24 h, 32C; series mostly up to 46.1 µM
# Excerpt: NIH Chemical Genomics Center [NCGC] NIH Molecular Libraries Screening Centers Network [MLSCN] MLSCN Grant: 1 X01 MH079844-01 Assay Submitter (PI): Dr. SUN, YI, University of Michigan NCGC Assay Overview: Synthetic Lethal Screen for Compounds to Kill Cancer Cells with p53 Mutation. Tumor suppressor gene p53 serves as a major cellular barrier against tumorigenesis. […] The goal of this screening is to identify small molecule probes that selectively kill cancer cells with mutations in p53. This screening was carried out using two lines of H1299 lung cancer cells. The H1299-p53 A138V line express a temperature sensitive p53 mutant (p53ts) in which the mutant p53 protein (A138V) is in the mutant confirmation when grown at 39C (the nonpermissive temperature) and in the wild type conformation when grown at 32C (the permissive temperature). A H1299-neo line (p53 null) grown at both 39C and 32C were used as counter-screens to filter out false positive associated with temperature shifting. The small molecular compounds that selectively target mutant p53-containing cancer cells were selected as candidate probes for further study. A cytotoxicity assay based on the measurement of ATP contents in cells was used in this screen. Concentration-responses of all the compounds in the library collection were determined in qHTS using the cell lines and temperature conditions as above.
# NCGC Assay Protocol Summary: Both the H1299-p53A138V and H1299-neo cell lines were provided by Dr.Yi Sun, a PI at the University Michigan. The cells were maintained and cultured at 37C. The resuspended frozen cells were used to plate the cells in the 1536-well assay plates at a density of 600 cells per well in 5 ul medium. The assay plates with the cells were incubated at 37C for 16 to 30 hours before the experiments. The library compounds in DMSO solution were added to the cells in assay plates and incubated 24 hours at 39C (for mutant p53 conformation) or 32C (for normal p53 conformation as control). An ATP_lite assay kit (PerkinElmer) was used to determine the cell viability. Tomaxifen (100uM) was used as the positive control for cell killing. Data were normalized to the controls for basal activity (DMSO only) and 100% killing (100uM tamoxifen). AC50 values were determined from concentration-response data modeled with the standard Hill equation. P53 assay protocol: 1. Reagent; 5 uL H1299-p53A138V or H1299-neo cell cells/well 2. Time; overnight; 37C incubation 3. Compounds; 23 nL; 5.9 nM to 46 uM 4. Controls; 23 nL; Tamoxifen 100 uM 5. Time; 24 hr; 32C incubation 6. Reagent; 3 uL; ATP_Lite reagent 7. Time; 20 min; Room Temperature 8. Detection; Luminescence; Viewlux plate reader Keywords: p53, synthetic lethal, cancer, cell viability, cytotoxicity, H1299 cell line, luminescence, MLSMR, MLSCN, NIH Roadmap, qHTS, NCGC
# Potency is read from the fitted curve at half-maximal effect.
row,Structure (SMILES),Potency
1,CC(C)(C)c1ccc(S(=O)(=O)Nc2ccc(O)c(Sc3nc4ccccc4s3)c2)cc1,inactive
2,Cc1ccc(Cn2c(C)c3cnn(CC(=O)N4CCC5(CC4)OCCO5)c(=O)c3c2C)cc1,inactive
3,CCCCOc1ccc(C(=O)N2CC(=O)Nc3ccc(Br)cc3C2c2ccc(F)cc2)cc1 (stereo not given),inactive
4,CC(C)Oc1ccc(NC(=O)c2cc3ccccc3o2)cc1,10 µM (active)
5,Cn1cc(/C=C/c2nc3ccccc3c(=O)n2-c2ccccc2)c2ccccc21,inactive

# Reference: PubChem BioAssay AID903 (National Center for Advancing Translational Sciences (NCATS), 2007)
